# Screens deposited in PubChem BioAssay by National Center for Advancing Translational Sciences (NCATS).
# Coupling enz – qHTS Assay for Inhibitors of Fructose-1,6-bisphosphate Aldolase from Giardia Lamblia: Coupling assay counterscreen; coupling enzyme system counterscreen, AmpLite Red fluorescence; activity change, negative = inhibition, % at 58.2 µM, hits read low; actives 0.67% (n = 290,000); AID 2472, 2010; in the data active = activity change below about -30%
#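 Activity here indicates interference with the coupling reaction, not aldolase inhibition. Compounds at 57.5 uM final met coupling enzymes for 10 min at RT; substrate and AmpLite Red detection followed, with a 525/598 nm fluorescence read after 20 min.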
# Tau fluor counter – Counterscreen qHTS for Inhibitors of Tau Fibril Formation, Fluorescence Polarization; actives 0.93% (n = 280,000); tau K18 P301L Alexa594 fluorescence, heparin fibrillization; Potency, µM (highest dose often 57.7 µM), without a hit: top-dose activity change, negative = decrease; AID 1463, 2008; also: potency is read from the fitted curve at half-maximal effect; nearly all actives have a fitted effect of over 55% in size
#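 Human tau K18 P301L (15 uM unlabeled, 0.24 uM Alexa 594-labeled) in 100 mM sodium acetate pH 7 with 20 uM heparin, 6 hr at 37 C. ThT 30 uM added, 1 hr ambient; Alexa 594 FP and total fluorescence read at 555/632 nm.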
# Tau ThT inhib – qHTS for Inhibitors of Tau Fibril Formation, Thioflavin T Binding | Microtubule-associated protein tau (Homo sapiens), P10636 | recombinant tau K18 P301L, heparin-induced fibrillization, ThT fluorescence | Potency, µM (titrated, usually from 57.4 µM), inactives show at the top dose activity, negative = inhibition, actives largely listed as inhibitors | actives 2.1% (n = 270,000); also: potency is read from the fitted curve at half-maximal effect; nearly all actives have a fitted effect of over 55% in size
#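 K18 P301L tau (15 uM + 0.24 uM Alexa 594-tagged), heparin 20 uM, NaOAc pH 7, 6 h 37 C; ThT 30 uM, 1 h RT, ex 450/em 510 nm.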
# USP1 inh – Inhibitors of USP1/UAF1: Primary Screen; Ubiquitin carboxyl-terminal hydrolase 1 (Homo sapiens), O94782; recombinant USP1/UAF1, Ub-Rhodamine cleavage fluorescence; Potency, µM (doses to about 57.1 µM), for inactives: at the highest dose activity change, negative = inhibition, actives largely listed as inhibitors; actives 0.23% (n = 390,000); AID 743255, 2014; also: potency is read from the fitted curve at half-maximal effect; nearly all actives have a fitted effect of over 60% in size
#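 In this screen, compounds sit with the deubiquitinase complex (1nM) for 15 min at room temperature before Ub-Rho is added at 150nM final. Fluorescence rise is then followed for 6 reads every 60 seconds.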
# Tau FP inhib – qHTS for Inhibitors of Tau Fibril Formation, Fluorescence Polarization | AID 1468, 2008 | Microtubule-associated protein tau (Homo sapiens), P10636 | K18 P301L tau heparin fibrillization, Alexa594 FP, 6 h | actives 0.39% (n = 280,000) | Potency, µM (doses to about 57.7 µM), without a hit: at the highest dose activity, negative = inhibition, hits mostly inhibitors; also: potency is read from the fitted curve at half-maximal effect; nearly all actives have a fitted effect of over 55% in size
#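 Heparin (20 uM) drove fibril formation of recombinant tau K18 P301L, 15 uM unlabeled with 0.24 uM Alexa 594 label, for 6 hr at 37 C in 100 mM sodium acetate pH 7. Fluorescence polarization (555/632 nm) read 1 hr after 30 uM ThT.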
# * marks the source's active call; other numbers are inactive results; i = inactive; ? = inconclusive; / = no result shown; ! = not confirmed by another sample; [ ] = another dose, or the depositor's remark. In the library only some 2.3% were active in any assay of this set; here they are far more common. Unless noted, calls follow the shape of the dose curve; as a rule, active = well fitted curve in the direction sought with a large enough effect; inconclusive = small, poorly fitted or top-dose-only effect, or another doubt; inactive = no such curve, though single readings can be large; an effect the other way counts as inactive or inconclusive. % is scaled to controls: 0 for no effect and ±100 for the full control effect.
SMILES,Coupling enz,Tau fluor counter,Tau ThT inhib,USP1 inh,Tau FP inhib
CCC1CN(C(=O)N2CCC(C(=O)NCc3ccc(C)o3)CC2)c2ccccc2O1 (centres undefined),/,-23%,12%,-9%,-5%
O=[N+]([O-])c1ccc(Sc2cccc3cccnc23)cc1,-42*,?,?,-3%,11%
CCOC(=O)c1c(-c2ccccc2)csc1NC(=O)c1nc(S(=O)(=O)CC)ncc1Cl,/,?,13µM*,-13%,?
O=C(CSc1nc2ccccc2nc1Cc1ccccc1)NCc1ccccc1Cl,/,-13%,-10%,-20%,?
Cc1cc(=O)n2[nH]c(N)c(N=Nc3ccccc3F)c2n1,5,-5%,11µM*,-23%,10%
CC(=O)N(c1ccccc1C)C1CCCC1,1,0%,-5%,-16%,-2%
O=C1NC(=O)C2(N1)C(=O)c1cccc3cccc2c13 (centres undefined),/,/,/,35µM*,/
COc1cccc(/C=C/C(=O)c2cccc([N+](=O)[O-])c2)c1,-4,?,?,-12%,?
CC(C)OC(=O)c1sc2nc(-c3ccccc3)ccc2c1N,-2,?,-10%,-16%,1%
COc1cc(/C=C2\CCC/C(=C\c3ccc(O)c(OC)c3)C2=O)ccc1O,5,/,/,-14%,/
O=C(Nc1ccccc1C(=O)N1CCCCC1)c1nsc2ccccc12,/,-12%,0%,0%,-3%
COc1cc(N=Nc2c(O)c3ccccc3[nH]c2=O)c(OC)cc1N=Nc1ccccc1,-1,?,7.1µM*,-29%,-12%
Cc1cc(NC(=O)CC(C)C)c(=O)n(Cc2ccccc2F)c1,-36*,/,/,?,/
O=C(Nc1ccccc1)Nc1ncc([N+](=O)[O-])s1,-3,?,18µM*,-21%,1%
Cc1[nH]c2ccccc2c1/C=N/NC(=S)NCc1ccccc1,-2,13µM*[quencher],?,-17%,-8%
CCOC(=O)c1ccc(NC(=O)CC2Nc3cccc4cccc(c34)NC2=O)cc1 (centres undefined),/,8.9µM*[quencher],13µM*,?,?
COc1ccc(S(=O)(=O)c2c(SC)nn(CC(=O)Nc3ccc(C)c(Cl)c3)c2N)cc1,/,?,7%,?,25µM*
Nc1ccc2nc(CCc3ccccc3)[nH]c2c1,-4,-1%,?,-21%,3%
Nc1cc(C(=O)O)c(N)c2c1C(=O)c1ccccc1C2=O,-18,?,4.5µM*,?,20µM*
CCn1nccc1C(=O)Nc1ccc(C)c(C)c1,-6,/,/,-15%,/
CCOC(=O)N1CCN(C(=O)c2nn(C)c3c2CSc2ccccc2-3)CC1,-1,/,/,-12%,/
C=Cc1c(C)/c2[n-]/c1=C\c1[n-]c(c(CC)c1C)/C=c1\[n-]c3c(c1C)C(=O)C(C(=O)[O-])C=3c1[n-]c(c(C)c1CCC(=O)[O-])\C=2.[Cu].[Na+].[Na+] (centres undefined),-10,11µM*[quencher],14µM*,/,20µM*
Cc1ccc(C(=O)c2ccccc2C(=O)OCC(=O)Nc2cccc([N+](=O)[O-])c2)cc1,-9,16µM*[quencher],-18%,-18%,?
Cc1[nH][nH]c(=O)c1C(c1c(C)[nH][nH]c1=O)c1cn(Cc2cccc3ccccc23)c2ccccc12,-51*,?,10µM*,14µM*,?
S=C(Nc1ccc2cn[nH]c2c1)Nc1ccc(Cl)cc1Cl,-10,?,16µM*,-27%,-13%
CCOC(=O)CN1C(=O)S/C(=C/c2ccc(OC)c([N+](=O)[O-])c2)C1=O,2,0%,-2%,-21%,6%
CCN1CCN(c2cc(C)c3cc(NC(=O)Cc4ccccc4OC)ccc3n2)CC1,3,-4%,-9%,-6%,?
O=[N+]([O-])c1c(Nc2ccccn2)cc(Cl)c2nonc12,-57*,?,/,i,?
CCN1c2ccccc2-c2nc(SCC(=O)Nc3cccc(C(F)(F)F)c3)ncc2S1(=O)=O,/,?,13%,?,28µM*
CCCS/C(N)=N/N=C/c1ccccc1O,0,-23%,-16%,-7%,2%
